Reference: PubChem BioAssay (EPA / NIEHS)
Several values for one entry are separate records, joined by “and”; a condition that tells them apart may be missing. Identical values can stand only once. Inconclusive results are not listed. Activity calls are given as the source filed them. How the source made its calls: active means hit-call score of the fitted dose curve at least 0.9, where 1 is the maximum; inconclusive means response in the unintended direction; inactive means score below 0.9.

What was measured:
[1] = molecular target: Cellular tumor antigen p53 (Homo sapiens) (UniProt P04637); assay: TOX21_p53_BLA_p5_ratio: Tox21 HCT-116 p53 Agonism Beta-lactamase Assay, Ratio, Phase 5 (AID 2283599)
Summary of the method: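 HCT-116 cells carrying a p53-inducible beta-lactamase reporter were seeded at 4000 cells/well and dosed after 5 h with compound in DMSO (217-fold dilution). After 16 h at 37C, CCF4-AM substrate was added for 2 h, and the 460/530 nm emission ratio was scored as gain-of-signal versus DMSO.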

[2] = molecular target: Cellular tumor antigen p53 (Homo sapiens) (UniProt P04637); assay: TOX21_p53_BLA_p4_ratio: Tox21 HCT-116 p53 Agonism Beta-lactamase Assay, Ratio, Phase 4 (AID 2283601)
Summary of the method: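 HCT116 cells carrying an inducible beta-lactamase reporter were plated at 4000 cells/well, rested 5 h, then exposed to compounds in DMSO (217-fold dilution) for 16 h at 37C. CCF4-AM substrate was loaded 2 h at room temperature; 460/530 nm emission ratio scored gain-of-signal versus DMSO.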

[3] = Tanguay_ZF_120hpf_MORT_legacy: (Legacy) Oregon State University Tanguay Lab 120 Hour Post-fertilization zebrafish Assay for Mortality (AID 2283633);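 on AC50: fitted as increase in binary mortality versus DMSO negative control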
Summary of the method: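 Dechorionated Tropical 5D wild-type zebrafish embryos, one per well from 6 hpf, static exposure in 0.64% DMSO at 28C until 120 hpf. Mortality scored as binary by brightfield microscopy at 24 and 120 hpf.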

[4] = Tanguay_ZF_120hpf_YSE_legacy: (Legacy) Oregon State University Tanguay Lab 120 Hour Post-fertilization zebrafish Assay for Yolk Sac Edema (AID 2283634);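 on AC50: actives raise the incidence of yolk sac edema above the DMSO baseline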
Summary of the method: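 Dechorionated Tropical 5D wild-type zebrafish embryos were exposed statically, one per well, from 6 to 120 hpf at 28C in 0.64% DMSO. Yolk sac edema was scored present/absent by brightfield at 120 hpf, and dead embryos were excluded.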

[5] = Tanguay_ZF_120hpf_AXIS_legacy: (Legacy) Oregon State University Tanguay Lab 120 Hour Post-fertilization zebrafish Assay for Body Axis Malformation (AID 2283635);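 on AC50: potency for an increased fraction of larvae scored with body axis malformation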
Summary of the method: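 Dechorionated wild-type Tropical 5D zebrafish embryos, one per well, statically exposed from 6 hpf to 120 hpf at 28C in 0.64% DMSO final. Body axis malformation scored present/absent by brightfield microscopy at 120 hpf; dead embryos excluded.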

[6] = Tanguay_ZF_120hpf_EYE_legacy: (Legacy) Oregon State University Tanguay Lab 120 Hour Post-fertilization zebrafish Assay for Eye Malformation (AID 2283636);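 further: binary presence or absence of eye malformation scored by brightfield in 120 hpf larvae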
Summary of the method: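 Dechorionated wild-type Tropical 5D zebrafish embryos were exposed statically from 6 hpf, one per well, to 120 hpf at 28C in sealed, foil-covered plates with 0.64% DMSO. Eye malformation was scored present/absent by brightfield microscopy against DMSO controls.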

[7] = Tanguay_ZF_120hpf_SNOU_legacy: (Legacy) Oregon State University Tanguay Lab 120 Hour Post-fertilization zebrafish Assay for Snout Malformation (AID 2283637)
Summary of the method: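 Tropical 5D wild-type zebrafish embryos, dechorionated with pronase at 4 hpf, were exposed singly from 6 hpf to 120 hpf statically at 28C in 0.64% DMSO. Snout malformation was scored present/absent by brightfield microscopy, fitted against DMSO.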

[8] = Tanguay_ZF_120hpf_OTIC_legacy: (Legacy) Oregon State University Tanguay Lab 120 Hour Post-fertilization zebrafish Assay for Otic Vesicle Malformation (AID 2283639)
Summary of the method: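 Tropical 5D wild-type zebrafish embryos were exposed statically in sealed, foil-covered plates at 28C until 120 hpf, with 0.64% (vol/vol) DMSO final. Otic vesicle malformation was scored present/absent by brightfield microscopy, with DMSO as baseline.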

[9] = Tanguay_ZF_120hpf_JAW_legacy: (Legacy) Oregon State University Tanguay Lab 120 Hour Post-fertilization zebrafish Assay for Jaw Malformation (AID 2283638);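 on AC50: active means more embryos with jaw malformation than DMSO controls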
Summary of the method: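 Dechorionated Tropical 5D wild-type zebrafish embryos, one per well, exposed statically from 6 hpf to 120 hpf at 28C in 0.64% DMSO. Jaw malformation was scored by brightfield microscopy as present or absent. It was not scored in dead embryos.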

[10] = TOX21_p53_BLA_p5_viability: Viability Assessment in the Tox21 HCT-116 p53 Agonism Beta-lactamase Assay, Phase 5 (AID 2283600)
Summary of the method: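 HCT-116 p53 beta-lactamase reporter cells, 4000/well, were exposed to compound (pin transfer, 217-fold dilution) for 16 hours at 37C. Cellular ATP was read by CellTiter-Glo luminescence after 30 min at room temperature.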

Measured: AC50

Chain of Cellular tumor antigen p53 (Homo sapiens) (P04637 whole entry, looked up): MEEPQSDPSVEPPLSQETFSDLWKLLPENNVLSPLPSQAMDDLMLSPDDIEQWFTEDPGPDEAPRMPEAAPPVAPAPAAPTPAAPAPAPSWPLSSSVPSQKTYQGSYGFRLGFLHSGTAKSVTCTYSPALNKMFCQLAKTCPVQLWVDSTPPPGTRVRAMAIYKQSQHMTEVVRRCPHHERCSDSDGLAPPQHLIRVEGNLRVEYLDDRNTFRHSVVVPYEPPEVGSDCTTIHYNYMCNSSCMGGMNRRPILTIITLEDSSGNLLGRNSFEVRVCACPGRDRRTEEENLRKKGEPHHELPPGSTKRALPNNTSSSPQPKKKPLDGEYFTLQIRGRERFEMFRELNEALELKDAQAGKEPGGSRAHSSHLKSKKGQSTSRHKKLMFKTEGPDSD

CCCCCCOCCO
inactive: [1] | [2] | [3] | [4] | [5] | [6] | [7] | [8]

COc1ccc2c(c1)c(CC(=O)O)c(C)n2C(=O)c1ccc(Cl)cc1
inactive: [1] | [2] | [3] | [5] | [6] | [7] | [8]

CC(C)(C)c1cc(O)c(C(C)(C)C)cc1O
inactive: [2] | [6] | [8]
active: [1] 90.5 µM | [3] 11 µM | [4] 25.7 µM | [5] 25.7 µM | [7] 35.6 µM

CC1(C)CC(N=C=O)CC(C)(CN=C=O)C1 (configuration not stated)
inactive: [1] | [2] | [3] | [4] | [5] | [7] | [8]

CCOC(=O)C(C)(C)Oc1ccc(Cl)cc1
active: [5] 63.8 µM
inactive: [1] | [3] | [4] | [6]

COCCOC[C@H](CC1(C(=O)NC2CCC(C(=O)O)CC2)CCCC1)C(=O)Oc1ccc2c(c1)CCC2 (some centres not stated)
inactive: [1] | [2] | [3] | [4] | [5] | [6] | [7] | [8]

CCc1c(C(=O)NN2CCCCC2)nn(-c2ccc(Cl)cc2Cl)c1-c1ccc(Br)cc1
inactive: [1] | [2] | [3] | [4] | [5] | [6] | [7] | [9] | [8]

CC1(C)NC(=O)NC1=O
inactive: [1] | [2] | [3] | [4] | [6] | [9] | [8]

CCCCCCCCCCCC(=O)OC
inactive: [1] | [2] | [3] | [4] | [5] | [6] | [7]

Cc1cccc(Nc2cc(Cl)nc(SCC(=O)O)n2)c1C
inactive: [1] | [2] | [3] | [4] | [6] | [7] | [9] | [8]

COc1ccc(C)cc1N
inactive: [1] | [2] | [3] | [4] | [5] | [7] | [9] | [8]

COc1cc(S(=O)(=O)O)c(C)cc1N=Nc1c(O)ccc2cc(S(=O)(=O)O)ccc12
inactive: [1] | [2] | [3] | [4] | [5] | [6] | [7] | [9] | [8]

CCCc1cc(=O)[nH]c(=S)[nH]1
inactive: [1] | [2] | [4] | [5] | [6] | [7]

Cc1nc(-c2ccc3c(c2)CCN(CCC2CCC(NC(=O)/C=C/c4ccc(F)cc4)CC2)CC3)no1 (configuration not stated)
inactive: [2] | [3] | [4] | [5] | [6] | [7] | [9] | [8]
active: [1] 37.9 µM

Cc1cc(=O)[nH]c(=S)[nH]1
inactive: [1] | [2] | [3] | [4] | [5] | [6] | [7] | [9] | [8]

O=C(OCCCCCOC(=O)c1ccccc1)c1ccccc1
inactive: [1] | [2] | [3] | [4] | [5] | [6] | [7] | [9] | [8]

CN1CCN(Cc2cc(-c3ccc4[nH]c(=O)oc4c3)co2)[C@@H](c2ccc(F)cc2)C1
active: [7] 25.6 µM | [9] 25.7 µM
inactive: [3] | [4] | [5] | [6] | [8]

Oc1ccc2ccccc2c1N=Nc1ccccc1
active: [4] 43.7 µM | [5] 17.3 µM | [7] 43.8 µM | [9] 9.73 µM
inactive: [1] | [3] | [6] | [8]

C[C@]12C=CC(=O)C=C1CC[C@@H]1[C@@H]2C(=O)C[C@@]2(C)[C@H]1CC[C@]2(O)C(=O)CO
inactive: [1] | [3] | [4] | [6] | [7] | [9] | [8]

O=c1[nH]cc(F)c(=O)[nH]1
inactive: [3] | [5] | [6] | [7] | [8]
active: [1] 3.72 µM and 3.09 µM and 4.2 µM

Cc1ccccc1Cl
inactive: [1] | [3] | [4] | [5] | [6] | [7] | [9] | [8]

CC(CO)OC(C)CO (configuration not stated) (tested in a mixture with another compound)
inactive: [3] | [4] | [5] | [6] | [7] | [8]

O=C(N[C@@H](Cc1ccccc1)[C@@H](O)C(=O)N1C[C@@H](O)[C@@H](O)C1)c1cc2cc(Cl)ccc2[nH]1
inactive: [1] | [3] | [4] | [5] | [6] | [7] | [8]

FC(F)(F)C(F)(F)C(F)(F)C(F)(F)C(F)(F)C(F)(F)CCI
inactive: [1] | [3] | [4] | [5] | [6] | [7]

CCCCN(CCCC)CCCC
inactive: [1] | [3] | [4] | [5] | [7] | [9] | [8]

NC(=O)Cn1c(=O)cc(CCN2CCN(c3nccc4sccc34)CC2)c2ccc(F)cc21
inactive: [3] | [4] | [5] | [6] | [7] | [9] | [8]

CCCCCCC(=O)OCC
inactive: [3] | [5] | [6] | [7] | [8]

Cc1oc(-c2ccccc2)nc1CCOc1cccc2c1ccn2CCC(=O)O
inactive: [1] | [3] | [4] | [5] | [7] | [9] | [8]

Cc1cc(NC(=O)C(=O)O)cc(C)c1Oc1ccc(O)c2c1CCC2
active: [4] 0.0678 µM | [5] 0.526 µM | [7] 0.0742 µM
inactive: [1] | [3] | [6] | [8]

CNC(=O)[C@H]1O[C@@H](n2cnc3c(NCc4cc(Cl)ccc4OCc4cc(C)no4)ncnc32)[C@H](O)[C@@H]1N
inactive: [1] | [3] | [4] | [5] | [7] | [8]

Cc1cccc([N+](=O)[O-])c1C
inactive: [1] | [3] | [4] | [5] | [6] | [7] | [8]

CCCCCCCCCCCCCCCCCC(=O)O
inactive: [3] | [4] | [5] | [6] | [7] | [9] | [8]

Cc1nc(C)nc(N2C[C@@H](C)N(c3ccnc([C@@H](C)O)n3)[C@@H](C)C2)n1
inactive: [10] | [3] | [4] | [5] | [6] | [7] | [8]

CCCCOC(=O)CCCCCCCCC(=O)OCCCC
inactive: [2] | [3] | [4] | [6] | [7] | [8]

CC(C)c1ccc(C(=O)N=C(N)N)cc1S(C)(=O)=O
inactive: [1] | [3] | [4] | [5] | [6] | [7] | [9] | [8]

NCC1(Cc2noc(=O)[nH]2)CCCCC1
inactive: [1] | [3] | [4] | [5] | [6] | [7] | [9]

Oc1ccc2c(c1)OC[C@@H](N1CCC(O)(c3ccc(F)cc3)CC1)[C@H]2O
inactive: [1] | [3] | [4] | [6] | [7] | [9] | [8]

CCCCCCCCCCC
inactive: [3] | [4] | [5] | [6] | [7] | [9] | [8]

CC(=O)OCCOCCOCCOC(C)=O
inactive: [1] | [3] | [4] | [5] | [6] | [7] | [8]

Clc1cc(Cl)c(Cl)cc1Cl
inactive: [1] | [3] | [6] | [9] | [8]

c1cc(-c2ccncc2)ccn1
inactive: [1] | [3] | [4] | [6] | [7] | [8]

CCCCCCCCCCCCCO
inactive: [1] | [3] | [4] | [5] | [6] | [7] | [8]

CCCCCCCC=O
inactive: [2] | [3] | [4] | [5] | [6] | [7] | [8]

Cc1ccc(C)c(O)c1C
inactive: [1] | [3] | [4] | [5] | [6] | [7] | [9]

CCCCCC(=O)O
inactive: [1] | [3] | [4] | [5] | [6] | [7] | [8]

CCCCCCCCCCCCCCCC
inactive: [3] | [4] | [5] | [6] | [7] | [9] | [8]
